Test results reported in PubChem BioAssay (NCI).
This is part of a sample that, as a whole, favours compounds with a hit. Of some 83,000 tested, about 20% had one in any assay.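 The test compound was applied at a single concentration to cells in 96-well plates for 48 hours, and percent growth was recorded.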 A number with no mark means an inactive call. Calls of active or inactive are those of the source. How the source made its calls: active means growth percent below 10; inactive means the rest.

Experiments:
Assay in all cases: NCI-60 one-dose screen, 48 h (100 = growth as untreated, 0 = no growth, -100 = all killed)
Settings in all cases: 10 µM
[1] = system: NCI-H23 lung
[2] = system: NCI-H226 lung
[3] = system: NCI-H322M lung
[4] = system: HOP-62 NSCLC
[5] = system: NCI-H460 lung
[6] = system: HOP-92 NSCLC
[7] = system: NCI-H522 lung
[8] = system: A549/ATCC NSCLC
[9] = system: 786-0 renal
[10] = system: COLO 205 colon

| Compound | growth [1] | growth [2] | growth [3] | growth [4] | growth [5] | growth [6] | growth [7] | growth [8] | growth [9] | growth [10] |
| --- | --- | --- | --- | --- | --- | --- | --- | --- | --- | --- |
| CN1CCN(c2ccc3nc(-c4ccc5nc(-c6ccc(O)cc6)[nH]c5c4)[nH]c3c2)CC1 | 74% | 88.5% | 106% | 95.8% | 107% | 42.1% | 47% | 62.1% | 87.2% | 72% |
| S=c1[nH]nc(Cc2ccccc2)c(=S)[nH]1 | 92.5% | 103% | 97.7% | 97.7% | 104% | 100% | 88% | 94.7% | 106% | 106% |
| CN(C)CCC(=O)c1c[nH]c2ccccc12 | 110% | 105% | 94% | 94.4% | 113% |  | 91.8% | 110% | 98.8% | 111% |
| Cc1cnc(/C=N\NC(N)=S)c2cccc(N)c12 | 7.29% (active) | 4.78% (active) | -21.9% (active) | 11.3% | 1.79% (active) |  | -1.74% (active) | 11.6% | 6.81% (active) | 15.1% |
| N#C/C(=C1C=C/C(=N\O)C(Cl)=C\1)c1ccccc1 | 82.8% | 87.8% | 55.3% | 33.2% | 14.3% | 38.3% |  | 31.2% | 43% | 38.3% |
| COc1cc(C(C)(C)C)cc(OC)c1C(O)(c1c(OC)cc(C(C)(C)C)cc1OC)c1c(OC)cc(C(C)(C)C)cc1OC | -51.2% (active) | -65.7% (active) | -68.6% (active) | -95.3% (active) | -82.1% (active) | -66.2% (active) | -56.4% (active) | -54.4% (active) | -96.6% (active) | -89.2% (active) |
| CSc1ccc2c(c1)C(N1CCN(C)CC1)Cc1ccccc1S2 (centres undefined) | 56% | 55.3% |  |  | 29% | 5.58% (active) |  | 52.7% | 53.6% | -75.1% (active) |
| O=C(/C(=C/c1ccccc1)CBr)c1ccccc1 | 73.1% | 93% | 90.4% | 109% | 86.4% | 86.3% | 55.8% | 90.1% | 94.5% | 92.6% |
